NR5A2 inv ag: NR5A2 inverse agonism in reporter assay; O00482; HEK293T StAR-luciferase reporter, LRH-1 transfected, 24 h; inhibition, % at 3.6 µM; 360,000 tested, 0.13% active;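 active = inhibition above the mean inhibition of all tested compounds plus 3 SD, cut at about 73% in these data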;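 also: 0% = DMSO wells and 100% = reporter-only cells lacking LRH-1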
SRC2 inh: inhibits human steroid receptor coactivator 2; Q15596; HEK293 GAL4-SRC2 luciferase reporter, luminescence; inhibition, % at 9 µM; 370,000 tested, 0.17% active;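 active = inhibition above the mean inhibition of all tested compounds plus 3 SD, set per campaign, cut at about 52% in these data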;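 also: 0% = DMSO treated cells and 100% = cells given Gossypol at 36 µM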
SRC1 inh: human NCOA1 inhibition. 360,000 tested, 0.12% active. HEK293 GAL4-SRC1 luciferase reporter, luminescence. Q15788. inhibition, % at 3.6 µM;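 active = inhibition above the campaign mean plus 3 SD, with each screening campaign given its own cutoff, cut at about 60% in these data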;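 also: 0% = DMSO treated cells and 100% = gossypol at 36 µM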
NCOA3 inh: human NCOA3 inhibition; inhibition, % at 3.6 µM; HEK293 GAL4-SRC3 luciferase reporter, luminescence; Q9Y6Q9; 360,000 tested, 0.17% active;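 active = inhibition above a per-campaign cutoff, the mean of all compounds plus 3 SD, cut at about 60% in these data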;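 also: 0% = DMSO-treated cells and 100% = gossypol-treated cells at 36 µM; higher means less SRC3-driven luciferase light from the GAL4 reporter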
GalR3 antagonist: human GalR3 antagonism | O60755 | HEK293 GalR3-CNG cAMP membrane potential fluorescence; galR3 body fused to GalR1 C-terminus | inhibition, % at 3 µM | 360,000 tested, 0.44% active;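 active = inhibition above the screen-wide average plus 3 SD, cut at about 13% in these data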;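 also: forskolin and galanin both at EC90 stimulate the cells; cAMP rise reported by CNG channel membrane potential dye signal; 0% = forskolin plus galanin with DMSO and 100% = forskolin alone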
NR2F2 inh: NR2F2 (human) inhibition, primary screen. 370,000 tested, 0.7% active. HEK293T NGFI-A luciferase reporter, luminescence. P24468. inhibition, % at 8.6 µM;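 active = inhibition above a per-plate cutoff, mean inhibition of test wells between control levels plus 3 SD, cut at about 38% in these data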;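 also: cells cotransfected with COUP-TFII expression vector driving the NGFI-A reporter; 0% = median of COUP-TF2 test wells and 100% = reporter-only cells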
GalR3 antag conf: GalR3 (human) antagonism, confirmation; shares compounds with GalR3 antagonist; 1,600 tested, 59% active; inhibition, % at 3 µM; HEK293 GalR3 CNG cAMP biosensor, membrane potential fluorescence; galR3 fused to GalR1 carboxy tail; challenged with forskolin and galanin at EC90;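 active = inhibition above the primary screen's cutoff, the mean inhibition of all screened compounds plus 3 SD, cut at about 13% in these data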;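 also: 0% = forskolin plus galanin and 100% = forskolin alone with DMSO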
HEK-CNG parental: counter-screen for GalR3 antagonists: nonspecific agonists in parental HEK-CNG cells; shares compounds with GalR3 antagonist; HEK293-CNG parental cells, cAMP membrane potential fluorescence; normalised: DMSO wells 0%, forskolin wells 100%; activation, % at 3 µM; 1,600 tested, 10% active; AID 652268; in the data active = activation above about 1.3%
VP16 Luc counter: VP16 inhibition counter-screen for COUP-TFII | HEK293 Gal4-VP16 luciferase reporter, luminescence | inhibition, % at 8.5 µM | shares compounds with NR2F2 inh | 2,500 tested, 25% active; in the data active = inhibition above about 13%
COUP-TFII conf: confirmation of human COUP-TFII (NR2F2) inhibitors. shares compounds with NR2F2 inh. HEK293 NGFI-A luciferase reporter, luminescence. inhibition, % at 8.5 µM. 2,500 tested, 45% active. AID 687008;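 active = mean inhibition over three repeats above a set limit taken from the earlier primary screen, cut at about 38% in these data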;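 also: 100% = cells given the luciferase reporter alone without the COUP-TF2 vector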
* marks the source's active call; other numbers are inactive results; . = no result given. An excerpt weighted towards active compounds, which were near 1.1% of everything screened.

SMILES	NR5A2 inv ag	SRC2 inh	SRC1 inh	NCOA3 inh	GalR3 antagonist	NR2F2 inh	GalR3 antag conf	HEK-CNG parental	VP16 Luc counter	COUP-TFII conf
O=C1c2cccc(OCc3ccc(F)cc3)c2CCN1Cc1ccc(F)cc1	16	19	31	32	20*	58*	38*	0	1	44*
COCCCN1C(=O)c2[nH]nc(-c3cc(C)cc(C)c3O)c2C1c1ccc(O)c(OC)c1 (stereo not drawn)	11	-8	-3	-13	2	-13	.	.	.	.
Nc1ncnc2c1ncn2C1OC(CO)C2OC21 (stereo not drawn)	14	-13	13	-14	-5	3	.	.	.	.
O=C(N/N=C/c1ccccc1O)c1ccncc1	-1	11	20	36	2	-3	.	.	.	.
CCc1c(C)nc2ncnn2c1Nc1ccc(C)cc1	0	-7	14	-8	-3	17	.	.	.	.
O=C(CSc1nnnn1C1CC2CCC1C2)Nc1ccnc2ccccc12 (stereo not drawn)	49	23	31	31	89*	72*	117*	1	2	70*
COc1cc([C@@H]2C[C@H]3CN(c4ccccc4)C(=O)[C@]34CCCN24)cc(OC)c1OC	21	-12	24	16	4	1	.	.	.	.
Cc1ccc(NCSc2ccc(Cl)cc2)cc1	-98	-36	-57	-68	-4	-17	.	.	.	.
CC(C(=O)NCC1CCCCC1)N1CCN(S(=O)(=O)c2cccs2)CC1 (stereo not drawn)	-12	10	-3	2	-3	5	.	.	.	.
CCCCOc1ncnc2c1[nH]c1ccc(F)cc12	9	-4	3	-2	29*	56*	46*	0	-84	29
Cc1c(C(=O)NCCN2CCOCC2)oc2ccccc12	-11	-31	-3	-1	-2	0	.	.	.	.
Cc1nn(C)c(C)c1/C=C(/C(=O)C(C)(C)C)n1cncn1	-30	5	15	6	0	12	.	.	.	.
C#CCNC(=O)C[C@@H]1C[C@@]2(C(=O)OC)CC(C)(C)CC=C2N(Cc2cccc3ccccc23)C1=O	14	12	.	.	-6	14	.	.	.	.
Nc1cc2c(cc1C(=O)c1ccccc1F)OCCO2	17	-16	3	-27	-6	-12	.	.	.	.
C[C@]12CCC3C(CC[C@H]4CC(O)CC[C@]34C)C1CC/C2=N/O (stereo partly drawn)	3	13	-1	1	-5	1	.	.	.	.
CC(C)C(NC(=O)Cc1ccccc1)C(=O)N1CCN(c2cccc(Cl)c2)CC1 (stereo not drawn)	-21	27	-5	16	44*	65*	0	0	1	13
Cn1c(CN2CCCCC2)nc2cc(NC(=O)c3ccc(Cl)cc3)ccc21	29	-17	10	-2	81*	62*	48*	0	-12	48*
COc1ccc(CNC(=O)c2sc(=O)n(Cc3ccc(-c4ccccc4)cc3)c2C)cc1OC	43	19	10	15	26*	44*	16*	-1	2	41*
NC(Cc1ccc(Cl)cc1)c1csc(NC(=O)NCC2CCCCC2)n1 (stereo not drawn)	-8	60*	-4	12	-9	81*	.	.	2	0
CCOC(=O)c1ccc(NC(=O)c2ccc(CN3CCc4ccccc4C3)cc2)cc1	34	6	30	23	71*	51*	110*	0	-8	54*
Clc1nc2c(-c3ccccc3)nnn2c2ccccc12	-11	-16	-47	-26	8	-12	.	.	.	.
CCN1/C(=C/c2ccc3cc(C)ccc3[n+]2CC)Sc2cc(C)ccc21	57	-18	20	36	50*	63*	62*	6.2*	9	53*
COc1cc(C(=O)NC2CCN(C)CC2)ccc1Nc1ncc2c(n1)N(Cc1ccccc1)CCC(=O)N2C	-7	-1	-90	0	-4	-1	.	.	.	.
CCOC(=O)CC1CCCCN1C(=O)c1cc(COc2cccc3cnccc23)on1 (stereo not drawn)	43	32	23	31	104*	71*	111*	0	16*	78*
Cc1nc2ccccn2c1-c1csc(Nc2cccc(O)c2)n1	31	18	11	15	-4	9	.	.	.	.
SMILES	NR5A2 inv ag	SRC2 inh	SRC1 inh	NCOA3 inh	GalR3 antagonist	NR2F2 inh	GalR3 antag conf	HEK-CNG parental	VP16 Luc counter	COUP-TFII conf
O=C(Oc1ccc2c(=O)c(Oc3ccc4ccccc4c3)coc2c1)c1cncc(Br)c1	-11	28	-13	10	-4	4	.	.	.	.
COc1cc(OC)cc(C(=O)/C=C2\Sc3ccccc3N2C)c1	-23	-38	15	7	1	-25	.	.	.	.
Cn1nccc1C(=O)NC1CCCc2c1cnn2-c1ccc(C(C)(C)C)cc1 (stereo not drawn)	45	26	11	34	109*	69*	122*	0	-4	69*
Cc1ccc(CCNc2ncnc(Cl)c2N)cc1	-20	-9	-27	-23	104*	64*	104*	0	-69	49*
O=C(Nc1ccc(Oc2ccccc2)cc1)c1csc(COCCO)n1	25	-8	-5	3	92*	43*	113*	-1	-26	27
CSc1ccccc1OCc1cc(C(=O)N2CCC(c3ccncc3)CC2)no1	31	16	5	4	75*	58*	94*	0	-3	51*
COc1ccc(C(=O)CSc2nnc(-c3cccnc3)n2-c2ccccc2)cc1	.	-2	.	.	.	3	.	.	.	.
CC(Oc1ccc(Cl)cc1Cl)c1ccnc2nc(N3CCOCC3)nn12 (stereo not drawn)	3	9	2	-1	.	15	3	1	.	.
COC(=O)c1ccc(COc2cccc3c2CCN(Cc2ccccc2)C3=O)o1	14	1	-21	-5	-6	18	.	.	.	.
Cc1ccc(NC(=O)CSc2ncnc3ccccc23)cc1S(=O)(=O)N1CCCCC1	-25	36	-9	18	85*	39*	104*	-1	-7	8
CC(=O)c1ccc(OCCCC(=O)Nc2ccc(Cl)c(S(=O)(=O)N3CCOCC3)c2)cc1	35	19	20	-18	87*	70*	93*	-1	3	56*

From PubChem BioAssay
